# Reference: PubChem BioAssay (Tox21)
# Activity calls are given as the source filed them. Calls follow the shape of the full dose curve.
# Assay: qHTS assay to identify small molecule agonists of the sonic hedgehog signaling (Shh) pathway (AID 1259368); also: nearly all actives have a fitted effect of over 15% in size
# Conditions: NIH/3T3 Gli1-Luc reporter, luciferase, 24 h, active compounds read high; series mostly up to 92.4 µM; activity change: at the top concentration
# Summary of the method: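 Quantitative high-throughput format using a Gli1-driven firefly luciferase reporter line derived from NIH/3T3 cells. After a 24 hr compound treatment at 37 C and 5% CO2, luminescence reported Gli1 response element activity.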
# % is scaled to controls: 0 for no effect and ±100 for the full control effect.
row,SMILES,activity change
1,CN(C)c1cc(NC(=O)CNC(C)(C)C)c(O)c2c1C[C@H]1C[C@H]3[C@H](N(C)C)C(=O)C(C(N)=O)=C(O)[C@@]3(O)C(=O)C1=C2O,-1.52% [at 42.5 µM] (inactive)
2,O=C[C@@H](O)[C@H](O)[C@H](O)CO,0.658% (inactive)
3,CCCCS,0.216% (inactive)
4,C=COCCCCO,-0.15% (inactive)
5,CN1C(CCl)Nc2cc(Cl)c(S(N)(=O)=O)cc2S1(=O)=O (stereo not drawn),0.15% [at 42.5 µM] (inactive)
6,CCCCN1C(=O)c2ccccc2C1=O,0.518% (inactive)
7,Cc1cc(=O)oc2cc(O[C@@H]3SC[C@@H](O)[C@H](O)[C@H]3O)ccc12,-0.163% [at 42.5 µM] (inactive)
8,C/C=C(\C)C=O,-1.05% (inactive)
9,COc1cnc(NS(=O)(=O)c2ccc(N)cc2)nc1,0.721% [at 42.5 µM] (inactive)
10,COC(=O)/C=C(\C)CCC=C(C)C,2.52% (inactive)
11,Cc1cc(O)c(Cl)cc1C,0.665% (inactive)
12,NNC(=O)OCc1ccccc1,-0.416% (inactive)
13,CC(=O)c1c(C)cc(C(C)(C)C)cc1C,-1.12% (inactive)
14,COc1ccc2cc(CCC(C)=O)ccc2c1,7.67% [at 42.5 µM] (inactive)
15,CN(C)CCc1c[nH]c2ccc(CS(=O)(=O)N3CCCC3)cc12,-0.756% [at 42.5 µM] (inactive)
16,CCOC(=O)CN1CCCC1=O,-0.698% [at 42.5 µM] (inactive)
17,CCCCCCCCCCCCCCCCN(C)C,-0.702% [at 8.39 µM] (inactive)
18,C[C@@H]1NC(=O)[C@@H](N)CNC(=O)[C@H](C2CCNC(N)=N2)NC(=O)/C(=C/NC(N)=O)NC(=O)[C@H](CNC(=O)C[C@@H](N)CCCN)NC1=O (stereo partly drawn),0.0291% [at 0.349 µM] (inactive)
19,CCCCC(O)/C=C(C)/C=C/C=C/C(=O)N1CCCC1=O (stereo not drawn),-0.274% [at 42.5 µM] (inactive)

row,SMILES,activity change
1,CCc1ncc(C)[nH]1,0.134% (inactive)
2,CCCCCCCCCCCC(C)=O,0.416% (inactive)
3,CC[C@@]1(c2ccccc2)NC(=O)N(C)C1=O,-0.549% [at 42.5 µM] (inactive)
4,CCCC(=O)OC,-0.412% (inactive)
5,CC(C)(C)OC=O,-0.985% (inactive)
6,Cc1cc(C)c(N)c(Cl)c1,0.195% (inactive)
7,C=CCON/C(CCC)=C1\C(=O)CC(C)(C)C(C(=O)OC)=C1O,-0.23% (inactive)
8,CN1CCN(C(=O)C2CCCCC2)CC1,-0.119% [at 42.5 µM] (inactive)
9,O=C1c2ccccc2C(=O)N1CO,0.213% (inactive)
10,C=CC(C)(CCC=C(C)C)OC(=O)C(C)C (stereo not drawn),-0.127% (inactive)
11,CCOC(=O)CC(C(C)=O)C(C)=O,0.072% (inactive)
12,COC(=O)c1cc(Cl)c(NC(C)=O)cc1OC,-0.957% [at 42.5 µM] (inactive)
13,Cc1nnc(C(=O)NC(C)(C)c2nc(C(=O)NCc3ccc(F)cc3)c(O)c(=O)n2C)o1,-0.0127% [at 42.5 µM] (inactive)
14,Cc1ccc2cccnc2c1,-0.28% (inactive)
15,CCCCN(CCCC)CCCCCCN(CCCC)CCCC,-1.04% (inactive)
16,CC1(C)S[C@@H]2[C@H](NC(=O)Cc3ccccc3)C(=O)N2[C@H]1C(=O)O (tested in a mixture with another compound),0.511% [at 42.5 µM] (inactive)
17,CCN1CCN(C(=O)N[C@@H](C(=O)N[C@@H]2C(=O)N3C(C(=O)O)=C(CSc4nnnn4C)CS[C@H]23)c2ccc(O)cc2)C(=O)C1=O,0.543% [at 42.5 µM] (inactive)
18,COc1cc(OC)cc(OC)c1,-0.113% [at 42.5 µM] (inactive)
19,Cc1ccc(N)nc1,-1.69% (inactive)
